The text below walks through data of PubChem BioAssay AID1159580 (chemical genetic matrix, 2015).

The assay is described as follows: chemical genetic growth profiling, strain panel (AID 1159580).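 Also: tested at 20 µM; growth read once vehicle control cultures reached saturation at 30 °C; 1 = growth at the plate median or of vehicle wells; lower values mean less growth of the strain.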 The conditions noted are these: growth OD.
[1] abbreviates: S. cerevisiae deletion strains, locus YHR030C, strain SLT2, stronger effect = lower value.

Among all 5,500 compounds or so, about 2,000 (36%) were called active. Inconclusive results (about 18%) are left out. The list shows a part of the results. Values without a mark were called inactive. Rule as the data show it: active = normalized growth mostly below about 0.91 (no sharp cut-off); inconclusive = no clear call, values can overlap the other calls; inactive = mostly above about 0.92.

For the compound `C[N+](C)(CCOc1ccccc1)Cc1ccccc1`, the normalized growth was 0.888 under setting [1]; 0.844 (active) (S. cerevisiae deletion strains, locus YHR079C, strain IRE1, stronger effect = lower value); 0.869 (active) (S. cerevisiae deletion strains, locus YJL095W, strain BCK1, stronger effect = lower value); 0.799 (active) (S. cerevisiae deletion strains, locus YJR066W, strain TOR1, stronger effect = lower value); 0.805 (active) (S. cerevisiae deletion strains, locus YLR113W, strain HOG1, stronger effect = lower value); 0.788 (active) (S. cerevisiae deletion strains, locus YNL183C, strain NPR1, stronger effect = lower value). Besides, the normalized growth is, setting by setting: (S. cerevisiae deletion strains, locus YOR231W, strain MKK1, stronger effect = lower value) 0.887; (S. cerevisiae deletion strains, locus YPL256C, strain CLN2, stronger effect = lower value) 0.812 (active).
For the compound `O=C(O)CSCCOc1ccccc1`, the normalized growth was 1.01 (S. cerevisiae deletion strains, locus YAL013W, strain DEP1, stronger effect = lower value); 1.01 (S. cerevisiae deletion strains, locus YBR229C, strain ROT2, stronger effect = lower value); 1 (S. cerevisiae deletion strains, locus YCL061C, strain MRC1, stronger effect = lower value); 0.997 (S. cerevisiae deletion strains, locus YDL101C, strain DUN1, stronger effect = lower value); 1.03 (S. cerevisiae deletion strains, locus YDL134C, strain PPH21, stronger effect = lower value); 0.932 (S. cerevisiae deletion strains, locus YDR150W, strain NUM1, stronger effect = lower value). In addition, the normalized growth (S. cerevisiae deletion strains, locus YEL061C, strain CIN8, stronger effect = lower value) is 1.01; the normalized growth (S. cerevisiae deletion strains, locus YGR078C, strain PAC10, stronger effect = lower value) was 1; the normalized growth under setting [1] was 1.07; the normalized growth (S. cerevisiae deletion strains, locus YHR087W, strain rtc3, stronger effect = lower value) is 0.998; the normalized growth (S. cerevisiae deletion strains, locus YJR043C, strain POL32, stronger effect = lower value) is 1.01; the normalized growth (S. cerevisiae deletion strains, locus YJR075W, strain HOC1, stronger effect = lower value) was 1.02. Besides, the normalized growth runs as follows: (S. cerevisiae deletion strains, locus YKL190W, strain CNB1, stronger effect = lower value) 1.01; (S. cerevisiae deletion strains, locus YLR039C, strain RIC1, stronger effect = lower value) 1.04; (S. cerevisiae deletion strains, locus YLR058C, strain SHM2 (second series), stronger effect = lower value) 1.01; (S. cerevisiae deletion strains, locus YLR085C, strain ARP6, stronger effect = lower value) 0.997; (S. cerevisiae deletion strains, locus YLR262C, strain YPT6, stronger effect = lower value) 1.05; (S. cerevisiae deletion strains, locus YML094W, strain GIM5, stronger effect = lower value) 1.01. Also, the normalized growth runs as follows: (S. cerevisiae deletion strains, locus YMR219W, strain ESC1, stronger effect = lower value) 1; (S. cerevisiae deletion strains, locus YMR263W, strain SAP30, stronger effect = lower value) 1.01; (S. cerevisiae deletion strains, locus YMR307W, strain GAS1, stronger effect = lower value) 1.05; (S. cerevisiae deletion strains, locus YNL153C, strain GIM3, stronger effect = lower value) 1; (S. cerevisiae deletion strains, locus YNL298W, strain CLA4 (second series), stronger effect = lower value) 1.02; (S. cerevisiae deletion strains, locus YNL322C, strain KRE1, stronger effect = lower value) 0.997. Besides, the normalized growth (S. cerevisiae deletion strains, locus YNR030W, strain Alg12, stronger effect = lower value) was 1.02; the normalized growth (S. cerevisiae deletion strains, locus YPL055C, strain LGE1, stronger effect = lower value) is 1.09; the normalized growth (S. cerevisiae deletion strains, locus YPL241C, strain CIN2, stronger effect = lower value) is 0.994; the normalized growth (S. cerevisiae deletion strains, locus YPR135W, strain CTF4, stronger effect = lower value) is 1.17; the normalized growth (S. cerevisiae strains, strain wild type, stronger effect = lower value) was 1.02.
